HT1080 IDH1KD tx – kills HT-1080 cells with IDH1 knockdown | HT-1080 IDH1 knockdown viability, ATP luminescence, 48 h | Potency, µM (doses to about 46.1 µM), for inactives: top-dose activity, negative = toxicity, actives largely listed as cytotoxic | hit rate 2% among 360,000 | AID 686971;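 note: potency is the fitted concentration of half-maximal effect; 0% = DMSO wells and -100% = cell-free medium wells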
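% activity derives from luminescence (CellTiter-Glo), normalised to DMSO and no-cell wells. HT-1080-IDH1KD cells, 750/well, had 48 h compound exposure at 37 °C.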
HT1080NT lethal – kills 2HG-producing HT-1080-NT fibrosarcoma cells | HT-1080-NT fibrosarcoma viability, CellTiter-Glo ATP luminescence, 48 h | Potency, µM (series often up to 46.1 µM), inactives show top-dose activity, negative = less viability, most hits filed as cytotoxic | hit rate 1.6% among 360,000 | AID 686970;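 note: NT is the 2HG producing partner of a matched IDH1 knockdown line; potency is the fitted concentration of half-maximal effect; 0% = DMSO-treated cells and -100% = media-only wells without cells; nearly all actives have a fitted effect of over 55% in size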
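750 cells/well, RPMI + 5% FBS; 2 h settle, compound pin-transfer, 48 h at 37 degrees C. CellTiter-Glo 10 min RT, luminescence. Normalized to DMSO and media-only wells.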
DT40 TDP1 CPT – DT40-hTDP1 cell growth loss with CPT. Potency, µM (top dose mostly 46.2 µM), for inactives: top-dose activity change, negative = growth inhibition, actives largely listed as inhibitors. chicken DT40 Tdp1-/-;hTDP1 cells + 20 nM CPT, ATP luminescence, 48 h. hit rate 12% among 420,000; note: potency is the fitted concentration of half-maximal effect; nearly all actives have a fitted effect of over 55% in size
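Chicken DT40 Tdp1-/- cells complemented with human TDP1, 400 cells/well, exposed to compounds plus 20 nM camptothecin for at least 48 h at 37 C; viability read as ATP content by CellTiter-Glo luminescence.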
TDP1 cell noCPT – qHTS for Inhibitors of human tyrosyl-DNA phosphodiesterase 1 (TDP1): qHTS in cells in absence of CPT. DT40 Tdp1-/- hTDP1 cells, no CPT, ATP luminescence, 48 h. Potency, µM (series often up to 46.2 µM), for the others: top-dose activity change, negative = growth inhibition, most hits filed as inhibitors. hit rate 15% among 420,000; note: potency is the fitted concentration of half-maximal effect; nearly all actives have a fitted effect of over 55% in size
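Chicken DT40 Tdp1-/- cells stably complemented with human TDP1 were seeded at 400 cells/well with DMSO in place of 20 nM camptothecin. After compound pinning, cells grew at least 48 hr at 37 °C; viability read by CellTiter-Glo luminescence.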
IL1B secr inh – inflammasome signaling inhibition, IL-1 beta readout | THP-1 LPS/ATP IL-1B secretion, AlphaLISA, 16 h; active compounds read low | activity change, % at 57.5 µM | hit rate 4.7% among 360,000 | AID 743279; in the data active = activity change below about -50%; inconclusive = mostly about -30% to -49%
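THP-1 cells pretreated 1 hr with compounds (up to 57.5 uM final), then stimulated with LPS (250 ng/mL final) plus ATP (1.25 mM final); secreted IL-1B measured by AlphaLISA after 16 hr, decreased signal indicating inhibition.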
An asterisk follows results filed as active; i = inactive; ? = inconclusive; nt = not tested or not shown; [ ] = another dose, or the depositor's remark. In the library only some 19% were active in any assay of this set; here they are far more common. Unless noted, calls come from the whole dose curve; as a rule, active = well fitted curve in the direction sought with a large enough effect; inconclusive = small, poorly fitted or top-dose-only effect, or another doubt; inactive = no such curve, though single readings can be large; an effect the other way counts as inactive or inconclusive. Unless noted, % is set by controls: 0 for no effect and ±100 for the full control effect.

SMILES	HT1080 IDH1KD tx	HT1080NT lethal	DT40 TDP1 CPT	TDP1 cell noCPT	IL1B secr inh
COc1ccccc1C(CNC(=O)C(CCSC)NC(=O)c1ccccc1Cl)N1CCCC1 (stereo not drawn)	-4%	1%	?	-21%	-28
COc1ccc(-c2nc3sc(CCNC(=O)c4ccco4)c(C)n3n2)cc1	nt	nt	?	13µM*	nt
C#CC1(O)CC[C@H]2[C@@H]3CCC4=CCCC[C@@H]4[C@H]3CC[C@@]21C (stereo partly drawn)	nt	nt	-26%[21.1 µM]	-18%[21.1 µM]	nt
NS(=O)(=O)c1ccc(NC(=O)COC(=O)c2cn(-c3ccccc3)nc2-c2ccc(F)cc2)cc1	?	-22%	?	?	-2
CN(C)c1ccc(S(=O)(=O)N2CCCCC2)cc1NC(=O)C1=COCCO1	-1%	0%	?	-17%	-1
CCc1ccc(C2=NN(CCC(=O)NC(C)CCc3ccccc3)C(=O)CC2)cc1 (stereo not drawn)	-13%	-17%	?	?	-52*
COc1ccccc1N1CCN(C(=O)CSc2nnc3n2C(C)(C)Cc2ccccc2-3)CC1	-4%	?	13µM*	15µM*	-28
COC(=O)[C@@]12C[C@@H](CC(=O)NCCC(C)C)C(=O)N(Cc3ccccc3)C1=CCC(C)(C)C2	-10%	0%	?	?	?
CSCCC(C(=O)NC1CCCC1)n1c(C2CCCC2)nc2ccccc21 (stereo not drawn)	19%	13%	?	?	-88*
O=C(CN1CCC(n2nnc3cc(F)ccc32)CC1)Nc1ccccc1N1CCOCC1	-22%	0%	16µM*	18µM*	-19
O=C(Nc1ccc(C(=O)OC[C@@H]2CCCN3CCCC[C@H]23)cc1)c1cccc(Br)c1	-6%	-11%	?	18µM*	-6
NS(=O)(=O)c1ccc(CCNc2ncnc3sccc23)cc1	?	-10%	7.3µM*	5.8µM*	8
Cc1ccc(NC(=O)CSc2cn(CC(=O)N3CCCC3)c3ccccc23)cc1Cl	nt	nt	26µM*	?	nt
O=C(CSCc1cccc(Cl)c1)N/N=C/c1ccc(OCC(=O)N2CCCCC2)cc1	-25%	-27%	16µM*	16µM*	-74*
CCCC12CN3CC(CCC)(CN(C1)C3c1ccc(OC(C)C)cc1)C2=O (stereo not drawn)	nt	nt	?	16µM*	nt
OC(CNC1CCCc2ccccc21)COc1ccc2ccccc2c1 (stereo not drawn)	-17%	-25%	?	21µM*	-11
O=C1C2C3c4ccccc4C(c4ccccc43)[C@@H]2C(=O)N1c1cccnc1 (stereo partly drawn)	7%	4%	?	23µM*	-5
O=C(CCNC(=O)c1ccc([N+](=O)[O-])cc1)NNC(=O)c1ccccc1F	4%	1%[9.24 µM]	3%	11%	-17
O=[N+]([O-])c1cc(S(=O)(=O)N2CCCCC2)ccc1NCCN1CCOCC1	12%	2%	-16%	-6%	-1
COC(=O)c1cc(COc2ccc3c(c2)oc(=O)c2ccccc23)c(C)o1	27%	28%	?	?	0
CC(O)c1nc2cc([N+](=O)[O-])ccc2n1Cc1ccccc1 (stereo not drawn)	-6%	-3%	?	?	19
O=C(CN(C1CCCCC1)S(=O)(=O)c1ccccc1)NCC1CCCO1 (stereo not drawn)	-1%	0%	3%	-2%	1
COc1ccc(-n2cc(CNCc3cnc4ccccn34)c(-c3cccc(F)c3)n2)cc1	0%	?	?	?	-73*
Clc1ccc(-c2nc3cnccn3c2NC2CCCC2)cc1	-7%	-2%	?	26µM*	27
O=C(c1cc2ccccc2o1)n1nnc2ccccc21	4%	6%	0%	-20%	13
SMILES	HT1080 IDH1KD tx	HT1080NT lethal	DT40 TDP1 CPT	TDP1 cell noCPT	IL1B secr inh
CN1C(=O)C2(Oc3ccccc3C3CC(c4ccccc4)=NN32)c2ccccc21 (stereo not drawn)	-17%	-28%	23µM*	?	-14
CN1CCCC(CC2c3ccccc3Sc3ccccc32)C1 (stereo not drawn)	18µM*	21µM*	?	8.1µM*	-58*
CCOC(=O)[C@]12CCC=C1N(CCC1=CCCCC1)C(=O)[C@H](CC(=O)NCCc1ccccc1OC)C2	5%	2%	?	?	-1
Cc1ccc(C(=O)c2ccccc2C(=O)OCC(=O)Nc2cccc([N+](=O)[O-])c2)cc1	0%	1%	18µM*	?	-5
Cn1c(SCC2CCCCC2)nnc1-c1ccncc1	-4%	-1%	-12%	-23%	-2
CC1CCN(S(=O)(=O)c2ccc(C(=O)N3CCOCC3)cc2)CC1	21%	5%	-5%	2%	i
COC(=O)[C@@]1(Cc2ccc(F)cc2)[C@@H]2[C@@H](CC(=O)[C@H]2CC(=O)C(=O)N(C)C)CN1C(=O)c1ccccc1	4%	6%	?	?	-19
Cc1cc(-c2cn3ccccc3n2)c(C)n1-c1ccccc1	?	?	?	16µM*	-11
CCC(C)Nc1nc2c(c(=O)n(C)c(=O)n2C)n1C (stereo not drawn)	-2%	0%	-14%	-9%	8
CCN(CC)CCCNC(=O)C1CCN(C(=O)c2cc3sccc3n2Cc2ccc(F)cc2)CC1	?	?	-21%	-16%	-1
CN(C)c1ccc(CN2CCC(C(=O)NC(c3ccc(F)cc3)c3ccc4ccccc4n3)CC2)cc1 (stereo not drawn)	?	15µM*	?	23µM*	-54*
Nc1ccc(-c2nc3ncccc3o2)cc1	2%	8%	3%	9%	0
C[C@@H]1OC(C2CCCCC2)N(C)[C@H]2C[C@H]3c4[nH]c5ccccc5c4CCN3C[C@@H]12 (stereo partly drawn)	-12%	-8%	21µM*	?	-11
OC(COc1c(F)cc(Br)cc1F)CN1CCOCC1 (stereo not drawn)	5%	-1%	3%	2%	-5
Nc1nc(N)c2nc(-c3ccccc3)c(N)nc2n1	2.9µM*	2.3µM*	15µM*	2.1µM*	41
COc1ccccc1C(=O)NCCn1cc(SCc2ccc(C)cc2)c2ccccc21	nt	nt	23µM*	?	nt
Cc1ccc(-c2cc(NC(=O)CCl)n(-c3ccccc3)n2)cc1	?	?	-90%	7.3µM*	-99*
COc1ccc(NCCC(O)c2ccc(Cl)cc2)cc1 (stereo not drawn)	10%	1%	9%	-9%	-16
COc1ccc(CC(=O)NNC(=O)CSc2ccc(C)cc2)cc1	16%	12%	2%	-11%	16
